Results taken from PubChem BioAssay AID588763 (NMMLSC, 2011).
Results with a measured potency or affinity are listed apart. Active and inactive are the calls of the source. How the calls were made is not given here.

biological target: Beta-2 adrenergic receptor (Homo sapiens) (UniProt P07550); assay: beta2AR agonists driving receptor internalization, dose response, cell-based, FAP fluorogen, flow cytometry, cherry pick 1 (AID 588763); details: AM2.2-beta2AR cells, 90 min; series mostly up to 33 µM; activation (receptor internalization): at the top concentration
Sequence (P07550 whole entry, looked up): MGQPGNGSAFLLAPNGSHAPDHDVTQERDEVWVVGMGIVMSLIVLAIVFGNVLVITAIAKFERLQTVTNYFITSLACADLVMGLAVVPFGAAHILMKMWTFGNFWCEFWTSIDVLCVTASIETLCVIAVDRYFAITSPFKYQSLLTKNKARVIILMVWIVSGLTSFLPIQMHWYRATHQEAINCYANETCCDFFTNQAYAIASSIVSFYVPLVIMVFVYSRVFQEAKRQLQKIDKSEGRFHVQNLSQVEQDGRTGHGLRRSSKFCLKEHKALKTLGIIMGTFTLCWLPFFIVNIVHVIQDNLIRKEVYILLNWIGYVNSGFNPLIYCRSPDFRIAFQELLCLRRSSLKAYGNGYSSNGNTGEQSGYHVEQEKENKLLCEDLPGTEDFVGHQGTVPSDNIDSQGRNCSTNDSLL

Activation (receptor internalization), inactive:
O=C(c1ccc(-c2nnc(Nc3ccccc3)c3ccccc23)cc1)N1C[C@H]2C[C@H](C1)c1cccc(=O)n1C2 4.94%
NC(=O)CC(NC(=O)c1ccccc1)c1ccc(N2CCN(c3ccccn3)CC2)c([N+](=O)[O-])c1 (stereo unspecified) 14.7%
COC(=O)c1ccccc1NC(=O)COc1ccc(S(=O)(=O)N2CCCC2)cc1C 6.72%
CN(C)S(=O)(=O)c1cccc(NC(=O)c2ccc(N3CCOCC3)c([N+](=O)[O-])c2)c1 109%
Cc1ccc(OCc2cc(C(=O)NCc3cc(F)ccc3C)no2)cn1 -17.5%
COc1cc(NC(=O)c2ccco2)c(OC)cc1NC(=O)c1cc(OC)c(OC)c(OC)c1 4.51%
CC(C)CNc1ncnc2c1sc1nc(N3CCOCC3)c3c(c12)CC(C)(C)OC3 -1.37%
NS(=O)(=O)c1ccc(NC(=O)c2cccc(N3C(=O)c4ccccc4C3=O)c2)cc1 95.3%
CC1=NN(C(N)=S)C(=O)C1N=Nc1ccc(F)cc1 (stereo unspecified) -24%
COc1ccc(Cl)c(NC(=O)Cn2nnc(-c3ccccc3N)n2)c1 7.97%
COc1cc(NC(=O)c2ccc3c(c2)OCO3)ccc1NC(=O)c1ccco1 -12.7%
O=C(Nc1cccc(-c2nc3cccnc3s2)c1)C1c2ccccc2Oc2ccccc21 87.7%
O=C(Nc1ccc(S(=O)(=O)N2CCCCC2c2cccnc2)cc1)c1ccccc1F (stereo unspecified) 27.6%
Cc1cc(S(=O)(=O)N2CCOCC2)ccc1OCC(=O)Nc1ccccc1F -7.22%

outcome, inactive:
COCC(C)NC(=O)CCS(=O)(=O)c1nc(-c2ccc(OC)cc2)cc(C(F)(F)F)n1 (stereo unspecified)
COc1ccc(OC)c(S(=O)(=O)N(C)CC(=O)N2CCN(c3cccc(Cl)c3)CC2)c1
